Measured values: PMC7862700, “An all-to-all approach to the identification of sequence-specific readers for epigenetic DNA modifications on cytosine”

How the values were obtained:
Assay in all cases: DAPPL (digital affinity profiling via proximity ligation, sequencing); 10 mM Tris-HCl pH 7.5, 50 mM NaCl, 1 mM DTT, 4% glycerol, room temperature, 30 min; GST-TFs on glutathione beads, 16-mer random dsDNA library, 0.1% formaldehyde crosslink after washing; high values mean tight binding
FLI1 = target: T1, FLI1 (Homo sapiens, UniProt Q01543 1-452); conditions: protein: recombinant; tags: N-terminal GST; dsDNA, one strand shown
T1 sequence: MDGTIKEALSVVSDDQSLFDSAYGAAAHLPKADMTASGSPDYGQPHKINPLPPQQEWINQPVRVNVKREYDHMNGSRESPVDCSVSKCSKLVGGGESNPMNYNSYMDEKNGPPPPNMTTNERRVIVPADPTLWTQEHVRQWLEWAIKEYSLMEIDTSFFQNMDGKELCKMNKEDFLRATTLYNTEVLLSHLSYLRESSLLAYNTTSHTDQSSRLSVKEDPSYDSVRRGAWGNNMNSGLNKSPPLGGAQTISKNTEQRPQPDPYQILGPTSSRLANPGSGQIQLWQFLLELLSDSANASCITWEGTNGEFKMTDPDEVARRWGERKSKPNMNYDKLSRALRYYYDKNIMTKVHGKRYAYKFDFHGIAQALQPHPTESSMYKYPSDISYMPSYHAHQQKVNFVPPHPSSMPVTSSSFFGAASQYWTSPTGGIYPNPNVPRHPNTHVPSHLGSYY
Procedure, shortened: (§1)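 A tag-only sample was pooled with DNA-barcoded human transcription factors that had been expressed in yeast as GST fusions and captured on glutathione beads. The pools were incubated for 30 min at room temperature with 200 nmole of a random double-stranded 16-mer DNA library in Tris/NaCl/DTT/glycerol buffer, then washed, crosslinked with 0.1% formaldehyde, proximity-ligated (BsaI/T4 ligase, 1 h, 37 °C), PCR-amplified and sequenced on an Illumina NextSeq500. Binding signal is each hexamer's read frequency for a factor divided by its frequency for the tag-only sample.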

ELK1 = target: T2, ELK1 (Homo sapiens, UniProt P19419 1-428); conditions: protein: recombinant; tags: N-terminal GST; dsDNA, one strand shown
T2 sequence: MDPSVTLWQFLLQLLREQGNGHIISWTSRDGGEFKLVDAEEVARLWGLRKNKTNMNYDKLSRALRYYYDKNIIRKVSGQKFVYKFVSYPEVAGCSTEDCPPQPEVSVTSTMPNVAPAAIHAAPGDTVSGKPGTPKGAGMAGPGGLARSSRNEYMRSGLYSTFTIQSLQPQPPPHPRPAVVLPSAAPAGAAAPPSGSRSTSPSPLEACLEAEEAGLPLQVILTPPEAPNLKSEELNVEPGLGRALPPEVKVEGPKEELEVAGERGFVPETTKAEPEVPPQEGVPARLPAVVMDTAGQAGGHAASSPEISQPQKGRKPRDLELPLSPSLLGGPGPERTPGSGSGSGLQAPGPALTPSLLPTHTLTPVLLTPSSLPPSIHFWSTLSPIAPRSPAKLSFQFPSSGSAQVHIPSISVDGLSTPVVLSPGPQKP
Procedure, shortened: as §1

GABPA = target: T3, GABPA (Homo sapiens, UniProt Q06546 1-454); conditions: protein: recombinant; tags: N-terminal GST; dsDNA, one strand shown
T3 sequence: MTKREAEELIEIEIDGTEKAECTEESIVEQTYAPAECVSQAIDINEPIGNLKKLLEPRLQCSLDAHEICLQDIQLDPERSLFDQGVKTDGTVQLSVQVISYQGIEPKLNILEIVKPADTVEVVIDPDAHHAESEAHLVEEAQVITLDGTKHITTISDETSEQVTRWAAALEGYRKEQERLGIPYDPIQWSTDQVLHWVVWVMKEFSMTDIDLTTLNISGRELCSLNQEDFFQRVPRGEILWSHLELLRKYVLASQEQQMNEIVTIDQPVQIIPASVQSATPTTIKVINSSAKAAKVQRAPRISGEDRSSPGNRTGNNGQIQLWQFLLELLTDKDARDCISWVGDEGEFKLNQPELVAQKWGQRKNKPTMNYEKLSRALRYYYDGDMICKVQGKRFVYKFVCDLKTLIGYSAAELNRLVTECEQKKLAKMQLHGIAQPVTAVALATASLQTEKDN
Procedure, shortened: as §1

ERG = target: T4, ERG (Homo sapiens, UniProt P11308 1-479); conditions: protein: recombinant; tags: N-terminal GST; dsDNA, one strand shown
T4 sequence: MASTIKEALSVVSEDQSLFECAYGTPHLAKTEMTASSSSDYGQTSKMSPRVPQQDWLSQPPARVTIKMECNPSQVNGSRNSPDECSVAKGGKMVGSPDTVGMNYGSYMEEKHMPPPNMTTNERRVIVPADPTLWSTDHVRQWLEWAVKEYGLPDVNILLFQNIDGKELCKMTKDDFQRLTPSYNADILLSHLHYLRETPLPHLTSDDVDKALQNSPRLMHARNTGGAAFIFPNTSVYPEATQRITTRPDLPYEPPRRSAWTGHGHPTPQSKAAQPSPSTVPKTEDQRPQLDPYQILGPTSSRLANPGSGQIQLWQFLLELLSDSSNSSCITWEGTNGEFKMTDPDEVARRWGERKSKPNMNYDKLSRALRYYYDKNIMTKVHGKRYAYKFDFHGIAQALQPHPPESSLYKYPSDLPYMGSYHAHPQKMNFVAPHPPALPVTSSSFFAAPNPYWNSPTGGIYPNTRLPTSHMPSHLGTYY
Procedure, shortened: as §1

ELF1 = ELF1 (Homo sapiens, UniProt P32519 1-619); conditions: protein: recombinant; tags: N-terminal GST; dsDNA, one strand shown
Procedure, shortened: as §1

EHF = target: T5, EHF (Homo sapiens, UniProt Q9NZC4 1-300); conditions: protein: recombinant; tags: N-terminal GST; dsDNA, one strand shown
T5 sequence: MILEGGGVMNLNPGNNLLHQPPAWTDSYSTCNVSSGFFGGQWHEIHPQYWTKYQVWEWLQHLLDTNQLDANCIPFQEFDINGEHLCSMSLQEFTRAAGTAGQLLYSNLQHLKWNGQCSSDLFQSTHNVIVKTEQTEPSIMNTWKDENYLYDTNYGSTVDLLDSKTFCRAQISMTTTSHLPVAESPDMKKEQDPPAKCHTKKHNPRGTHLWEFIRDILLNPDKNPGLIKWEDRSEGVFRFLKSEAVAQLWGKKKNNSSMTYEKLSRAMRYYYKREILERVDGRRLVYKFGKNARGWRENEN
Procedure, shortened: as §1

SPI1 = SPI1 (Homo sapiens, UniProt P17947 1-270); conditions: protein: recombinant; tags: N-terminal GST; dsDNA, one strand shown
Procedure, shortened: as §1

SPIB = SPIB (Homo sapiens, UniProt Q01892 1-262); conditions: protein: recombinant; tags: N-terminal GST; dsDNA, one strand shown
Procedure, shortened: as §1

ELK3 = target: T6, ELK3 (Homo sapiens, UniProt P41970 1-407); conditions: protein: recombinant; tags: N-terminal GST; dsDNA, one strand shown
T6 sequence: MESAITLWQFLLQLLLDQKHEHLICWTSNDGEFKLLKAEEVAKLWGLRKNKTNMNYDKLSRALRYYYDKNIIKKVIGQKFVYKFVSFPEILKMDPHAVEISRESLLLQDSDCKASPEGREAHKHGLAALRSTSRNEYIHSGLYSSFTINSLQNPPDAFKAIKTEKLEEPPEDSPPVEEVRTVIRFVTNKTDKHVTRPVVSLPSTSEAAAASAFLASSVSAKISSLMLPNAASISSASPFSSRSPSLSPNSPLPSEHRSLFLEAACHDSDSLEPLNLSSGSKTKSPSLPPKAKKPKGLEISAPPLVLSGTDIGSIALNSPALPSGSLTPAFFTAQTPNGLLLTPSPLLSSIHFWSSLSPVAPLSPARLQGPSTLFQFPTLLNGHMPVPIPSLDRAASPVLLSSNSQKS
Procedure, shortened: as §1

FEV = target: T7, FEV (Homo sapiens, UniProt Q99581 1-238); conditions: protein: recombinant; tags: N-terminal GST; dsDNA, one strand shown
T7 sequence: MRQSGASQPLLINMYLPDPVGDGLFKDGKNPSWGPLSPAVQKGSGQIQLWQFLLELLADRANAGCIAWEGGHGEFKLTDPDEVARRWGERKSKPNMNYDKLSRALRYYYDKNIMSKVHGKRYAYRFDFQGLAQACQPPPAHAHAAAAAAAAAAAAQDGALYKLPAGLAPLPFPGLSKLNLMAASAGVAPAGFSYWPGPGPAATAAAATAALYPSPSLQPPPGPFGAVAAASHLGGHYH
Procedure, shortened: as §1

ETV5 = ETV5 (Homo sapiens, UniProt P41161 1-510); conditions: protein: recombinant; tags: N-terminal GST; dsDNA, one strand shown
Procedure, shortened: as §1

HSF1 = HSF1 (Homo sapiens, UniProt Q00613 1-529); conditions: protein: recombinant; tags: N-terminal GST; chain copies: 3; dsDNA, one strand shown
Procedure, shortened: as §1

SPIC = target: T8, SPIC (Homo sapiens, UniProt Q8N5J4 1-248); conditions: protein: recombinant; tags: N-terminal GST; dsDNA, one strand shown
T8 sequence: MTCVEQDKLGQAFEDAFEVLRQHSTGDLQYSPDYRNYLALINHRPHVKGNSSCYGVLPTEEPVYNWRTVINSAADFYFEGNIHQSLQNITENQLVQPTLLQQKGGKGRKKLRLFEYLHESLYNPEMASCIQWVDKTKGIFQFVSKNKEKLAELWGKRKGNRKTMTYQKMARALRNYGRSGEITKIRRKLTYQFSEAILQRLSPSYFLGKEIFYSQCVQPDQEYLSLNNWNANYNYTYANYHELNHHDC
Procedure, shortened: as §1

ELF4 = ELF4 (Homo sapiens, UniProt Q99607 1-663); conditions: protein: recombinant; tags: N-terminal GST; dsDNA, one strand shown
Procedure, shortened: as §1

ELK4 = target: T9, ELK4 (Homo sapiens, UniProt P28324-2 1-405); conditions: protein: recombinant; tags: N-terminal GST; dsDNA, one strand shown
T9 sequence: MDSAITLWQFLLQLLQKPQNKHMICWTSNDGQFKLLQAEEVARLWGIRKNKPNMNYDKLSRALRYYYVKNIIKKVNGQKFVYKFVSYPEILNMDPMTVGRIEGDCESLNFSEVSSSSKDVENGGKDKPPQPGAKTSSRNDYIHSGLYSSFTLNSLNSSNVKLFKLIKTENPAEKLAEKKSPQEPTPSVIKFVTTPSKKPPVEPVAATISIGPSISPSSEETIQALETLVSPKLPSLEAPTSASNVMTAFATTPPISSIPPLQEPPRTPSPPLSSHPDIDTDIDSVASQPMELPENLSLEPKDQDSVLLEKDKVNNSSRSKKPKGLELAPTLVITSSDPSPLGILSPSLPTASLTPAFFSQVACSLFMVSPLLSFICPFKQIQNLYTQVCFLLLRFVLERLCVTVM
Procedure, shortened: as §1

ETV2 = target: T10, ETV2 (Homo sapiens, UniProt O00321 1-342); conditions: protein: recombinant; tags: N-terminal GST; dsDNA, one strand shown
T10 sequence: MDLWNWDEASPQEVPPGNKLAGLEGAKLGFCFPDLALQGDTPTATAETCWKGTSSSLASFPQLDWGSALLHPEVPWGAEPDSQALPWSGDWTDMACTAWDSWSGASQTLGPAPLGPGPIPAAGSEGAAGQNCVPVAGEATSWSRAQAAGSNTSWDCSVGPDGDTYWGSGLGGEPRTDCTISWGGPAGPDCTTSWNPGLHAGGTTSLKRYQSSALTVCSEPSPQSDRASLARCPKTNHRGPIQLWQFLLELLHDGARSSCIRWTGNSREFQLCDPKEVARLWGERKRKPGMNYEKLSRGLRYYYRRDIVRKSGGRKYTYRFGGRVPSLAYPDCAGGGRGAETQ
Procedure, shortened: as §1

ELF3 = target: T11, ELF3 (Homo sapiens, UniProt P78545 1-371); conditions: protein: recombinant; tags: N-terminal GST; dsDNA, one strand shown
T11 sequence: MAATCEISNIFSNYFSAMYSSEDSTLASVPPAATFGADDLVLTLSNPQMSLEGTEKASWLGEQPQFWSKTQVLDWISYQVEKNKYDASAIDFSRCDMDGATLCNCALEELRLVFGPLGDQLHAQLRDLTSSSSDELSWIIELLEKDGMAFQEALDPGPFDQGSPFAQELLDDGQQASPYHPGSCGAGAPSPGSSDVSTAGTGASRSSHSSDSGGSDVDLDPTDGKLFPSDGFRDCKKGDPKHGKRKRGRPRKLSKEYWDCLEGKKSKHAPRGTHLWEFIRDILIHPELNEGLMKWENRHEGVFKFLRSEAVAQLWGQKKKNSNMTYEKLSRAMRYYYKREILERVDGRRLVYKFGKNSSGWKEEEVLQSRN
Procedure, shortened: as §1

CRX = CRX (Homo sapiens, UniProt O43186 1-299); conditions: protein: recombinant; tags: N-terminal GST; dsDNA, one strand shown
Procedure, shortened: as §1

ETV1 = ETV1 (Homo sapiens, UniProt P50549 1-477); conditions: protein: recombinant; tags: N-terminal GST; dsDNA, one strand shown
Procedure, shortened: as §1

Chain of ELF4 (Q99607 whole entry): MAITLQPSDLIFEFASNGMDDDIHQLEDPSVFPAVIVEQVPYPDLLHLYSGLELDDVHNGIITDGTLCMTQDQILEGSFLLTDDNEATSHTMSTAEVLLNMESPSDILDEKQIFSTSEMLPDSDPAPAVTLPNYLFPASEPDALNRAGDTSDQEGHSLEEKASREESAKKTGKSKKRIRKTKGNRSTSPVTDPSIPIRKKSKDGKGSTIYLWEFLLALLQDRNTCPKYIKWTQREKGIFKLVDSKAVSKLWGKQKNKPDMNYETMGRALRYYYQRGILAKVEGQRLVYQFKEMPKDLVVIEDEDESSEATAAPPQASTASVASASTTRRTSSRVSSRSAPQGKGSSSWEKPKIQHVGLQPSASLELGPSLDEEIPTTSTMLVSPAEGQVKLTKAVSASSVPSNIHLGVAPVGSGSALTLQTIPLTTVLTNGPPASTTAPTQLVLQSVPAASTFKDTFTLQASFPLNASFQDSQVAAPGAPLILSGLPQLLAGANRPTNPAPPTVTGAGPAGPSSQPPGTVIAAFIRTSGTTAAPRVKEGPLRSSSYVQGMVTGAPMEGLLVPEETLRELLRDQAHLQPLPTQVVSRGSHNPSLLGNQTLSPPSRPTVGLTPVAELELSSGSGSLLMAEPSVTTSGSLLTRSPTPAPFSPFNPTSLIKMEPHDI
Chain of SPIB (Q01892 whole entry): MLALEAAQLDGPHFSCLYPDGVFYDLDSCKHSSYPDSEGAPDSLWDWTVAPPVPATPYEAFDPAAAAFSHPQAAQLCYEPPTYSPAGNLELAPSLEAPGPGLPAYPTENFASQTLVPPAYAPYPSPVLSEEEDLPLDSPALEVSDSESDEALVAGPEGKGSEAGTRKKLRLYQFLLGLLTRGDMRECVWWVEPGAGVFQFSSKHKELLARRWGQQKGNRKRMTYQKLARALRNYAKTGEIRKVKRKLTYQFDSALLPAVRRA
Chain of ELF1 (P32519 whole entry): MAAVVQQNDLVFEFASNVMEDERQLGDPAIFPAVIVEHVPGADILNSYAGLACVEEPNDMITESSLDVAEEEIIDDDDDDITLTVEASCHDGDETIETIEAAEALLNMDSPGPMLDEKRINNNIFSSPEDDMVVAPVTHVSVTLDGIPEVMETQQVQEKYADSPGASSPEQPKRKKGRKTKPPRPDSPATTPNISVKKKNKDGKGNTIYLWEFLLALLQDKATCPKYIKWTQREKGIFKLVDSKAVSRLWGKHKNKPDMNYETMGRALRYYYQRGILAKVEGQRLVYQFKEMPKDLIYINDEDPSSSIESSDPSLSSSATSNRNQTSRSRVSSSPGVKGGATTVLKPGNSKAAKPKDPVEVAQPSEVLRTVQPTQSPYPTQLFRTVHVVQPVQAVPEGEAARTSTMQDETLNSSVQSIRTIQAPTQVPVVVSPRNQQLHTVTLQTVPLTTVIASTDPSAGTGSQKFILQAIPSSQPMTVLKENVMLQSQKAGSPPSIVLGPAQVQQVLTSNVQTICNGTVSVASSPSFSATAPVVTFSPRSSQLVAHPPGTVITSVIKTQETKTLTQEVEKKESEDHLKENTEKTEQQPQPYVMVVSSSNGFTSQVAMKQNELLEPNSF
Chain of ETV5 (P41161 whole entry): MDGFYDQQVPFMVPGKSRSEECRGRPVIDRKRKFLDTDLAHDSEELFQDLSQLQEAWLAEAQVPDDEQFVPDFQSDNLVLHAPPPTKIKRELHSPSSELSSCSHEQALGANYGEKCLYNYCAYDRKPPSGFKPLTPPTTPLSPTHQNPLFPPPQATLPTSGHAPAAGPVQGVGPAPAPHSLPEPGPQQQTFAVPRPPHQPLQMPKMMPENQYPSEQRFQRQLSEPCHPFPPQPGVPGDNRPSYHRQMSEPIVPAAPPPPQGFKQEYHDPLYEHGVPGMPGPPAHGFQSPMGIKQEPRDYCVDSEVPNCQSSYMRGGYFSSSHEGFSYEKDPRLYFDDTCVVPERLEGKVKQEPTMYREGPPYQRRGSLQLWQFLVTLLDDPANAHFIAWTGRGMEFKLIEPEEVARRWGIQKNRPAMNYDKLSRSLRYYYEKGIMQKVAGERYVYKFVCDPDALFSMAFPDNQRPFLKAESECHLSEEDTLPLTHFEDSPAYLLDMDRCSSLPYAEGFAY
Chain of HSF1 (Q00613 whole entry): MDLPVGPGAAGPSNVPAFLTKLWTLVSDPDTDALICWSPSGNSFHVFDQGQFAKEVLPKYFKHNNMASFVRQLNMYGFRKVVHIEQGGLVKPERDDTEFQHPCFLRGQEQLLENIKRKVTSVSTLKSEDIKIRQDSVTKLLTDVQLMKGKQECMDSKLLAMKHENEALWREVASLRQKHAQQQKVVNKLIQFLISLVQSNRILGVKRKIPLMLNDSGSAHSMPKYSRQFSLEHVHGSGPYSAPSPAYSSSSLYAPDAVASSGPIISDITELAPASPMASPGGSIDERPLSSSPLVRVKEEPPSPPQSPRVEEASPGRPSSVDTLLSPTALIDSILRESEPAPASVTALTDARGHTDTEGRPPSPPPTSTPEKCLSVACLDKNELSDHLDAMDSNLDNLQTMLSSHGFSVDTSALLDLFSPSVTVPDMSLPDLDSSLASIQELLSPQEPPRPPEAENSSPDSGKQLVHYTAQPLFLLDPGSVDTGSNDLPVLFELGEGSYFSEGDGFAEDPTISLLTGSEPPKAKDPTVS
Chain of ETV1 (P50549 whole entry): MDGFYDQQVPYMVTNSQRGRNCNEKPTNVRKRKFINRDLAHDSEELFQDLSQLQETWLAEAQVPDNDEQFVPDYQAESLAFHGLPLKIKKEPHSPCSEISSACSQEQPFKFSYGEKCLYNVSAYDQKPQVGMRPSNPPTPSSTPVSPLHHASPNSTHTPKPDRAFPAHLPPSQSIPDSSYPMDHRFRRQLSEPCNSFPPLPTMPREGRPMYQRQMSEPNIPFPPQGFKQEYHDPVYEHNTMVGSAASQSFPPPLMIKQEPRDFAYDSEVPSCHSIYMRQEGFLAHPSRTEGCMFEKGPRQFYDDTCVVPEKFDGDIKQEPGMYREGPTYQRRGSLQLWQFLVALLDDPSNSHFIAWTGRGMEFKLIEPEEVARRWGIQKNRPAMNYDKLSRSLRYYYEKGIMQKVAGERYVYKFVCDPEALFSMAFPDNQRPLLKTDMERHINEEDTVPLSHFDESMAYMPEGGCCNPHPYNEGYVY
Chain of CRX (O43186 whole entry): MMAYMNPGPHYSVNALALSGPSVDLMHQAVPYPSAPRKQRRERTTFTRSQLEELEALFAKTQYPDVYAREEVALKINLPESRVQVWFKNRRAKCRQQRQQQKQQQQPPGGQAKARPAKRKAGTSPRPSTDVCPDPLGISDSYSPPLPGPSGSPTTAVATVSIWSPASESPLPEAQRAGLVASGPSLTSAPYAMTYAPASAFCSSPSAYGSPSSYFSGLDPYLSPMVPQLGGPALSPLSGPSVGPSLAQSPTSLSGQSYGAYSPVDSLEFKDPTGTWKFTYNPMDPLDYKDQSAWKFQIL

Q: Which binding signal (FLI1) does the source give for ATTATT here?
A: 1.14 fold enrichment (6-mer frequency, TF over GST control)

Q: And the binding signal (ELK1)?
A: 1.17 fold enrichment (6-mer frequency, TF over GST control)

Q: And the binding signal (GABPA)?
A: 1.1 fold enrichment (6-mer frequency, TF over GST control)

Q: And the binding signal (ERG)?
A: 1.17 fold enrichment (6-mer frequency, TF over GST control)

Q: What about the binding signal (ELF1) of the same sequence?
A: 1.13 fold enrichment (6-mer frequency, TF over GST control)

Q: And the binding signal (EHF)?
A: 1.16 fold enrichment (6-mer frequency, TF over GST control)

Q: And the binding signal (SPI1)?
A: 1.02 fold enrichment (6-mer frequency, TF over GST control)

Q: And the binding signal (SPIB)?
A: 1.12 fold enrichment (6-mer frequency, TF over GST control)

Q: What about the binding signal (ELK3) of the same sequence?
A: 1.14 fold enrichment (6-mer frequency, TF over GST control)

Q: And the binding signal (FEV)?
A: 1.15 fold enrichment (6-mer frequency, TF over GST control)

Q: And the binding signal (ETV5)?
A: 1.17 fold enrichment (6-mer frequency, TF over GST control)

Q: What about the binding signal (HSF1) of the same sequence?
A: 1.8 fold enrichment (6-mer frequency, TF over GST control)

Q: And the binding signal (SPIC)?
A: 1.2 fold enrichment (6-mer frequency, TF over GST control)

Q: What about the binding signal (ELF4) of the same sequence?
A: 1.24 fold enrichment (6-mer frequency, TF over GST control)

Q: What about the binding signal (ELK4) of the same sequence?
A: 1.23 fold enrichment (6-mer frequency, TF over GST control)

Q: What about the binding signal (ETV2) of the same sequence?
A: 1.11 fold enrichment (6-mer frequency, TF over GST control)

Q: What about the binding signal (ELF3) of the same sequence?
A: 1.1 fold enrichment (6-mer frequency, TF over GST control)

Q: And the binding signal (CRX)?
A: 2.37 fold enrichment (6-mer frequency, TF over GST control)

Q: And the binding signal (ETV1)?
A: 1.29 fold enrichment (6-mer frequency, TF over GST control)
